Bioassay records: PubChem, several laboratories
An excerpt weighted towards active compounds, which were near 0.54% of everything screened.
Mtb RmlCD inh: M. tuberculosis RmlC/RmlD inhibition; P9WH09+P9WH11; RmlC+RmlD coupled enzyme assay, percent inhibition; primary screen in compound mixtures; inhibition, % at 3.6 µM; 160,000 tested, 0.03% active; AID 1533; in the data active means inhibition mostly above about 34%, no sharp cut-off
DUSP3 inh: inhibitors of human VHR1 phosphatase (DUSP3); recombinant VHR phosphatase, pNPP absorbance; inhibition, % at 13.3 µM; 290,000 tested, 0.52% active; AID 1654; in the data active means inhibition above about 50%
Target sequence (P51452 whole entry, looked up): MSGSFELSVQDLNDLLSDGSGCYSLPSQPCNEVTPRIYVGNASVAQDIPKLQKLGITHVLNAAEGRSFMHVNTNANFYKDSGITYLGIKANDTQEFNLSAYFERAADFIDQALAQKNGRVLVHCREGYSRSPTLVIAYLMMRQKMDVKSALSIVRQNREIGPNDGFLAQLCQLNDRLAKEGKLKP
Each line names hits and unclear results; the compound was inactive in the other large screens.

O=C(Nc1ccccc1)c1ccccc1O	none
Cc1ccc(/C=C/C(=O)Nc2nnc(SCc3ccc(C#N)cc3)s2)o1	DUSP3 inh 60
O=C(NNC(=O)C1CC1)c1ccccc1[N+](=O)[O-]	none (no result: Mtb RmlCD inh)
O=c1cc2c(=O)oc3cc(O)c(O)oc3c2c(O)c1O	DUSP3 inh 111.6
O=C(Nc1ccnn1C1CCN(C2CCC2)CC1)c1ccccc1	none (no result: Mtb RmlCD inh)
NC(=O)c1nn(-c2ccccc2)nc1N	Mtb RmlCD inh 78.9
CC(/C=C1\SC(=S)N(c2ccc(C(=O)O)cc2)C1=O)=C\c1ccccc1	DUSP3 inh 52.8
CC(C)c1cc(C(=O)N2CCCC(C(=O)c3ccc4ccccc4c3)C2)on1 (stereo not drawn)	none (no result: Mtb RmlCD inh)
COc1ccc(C(=O)/C=C/c2ccsc2)cc1CSCC(=O)O	none (no result: Mtb RmlCD inh)
O=C(O)CP(=O)(O)c1ccc(Cl)cc1	DUSP3 inh 50.8 (no result: Mtb RmlCD inh)
Cc1sc2ncnc(N3CCC(C(=O)NNC(=O)c4ccccc4Cl)CC3)c2c1C	DUSP3 inh 53.3 (no result: Mtb RmlCD inh)
Cc1ccc2[nH]cc(CCNC(=O)c3ccco3)c2c1	none (no result: Mtb RmlCD inh)
CCOc1cc(/C=C(\C#N)C(=O)Nc2cccc(C(=O)O)c2)ccc1OCc1ccc(Br)cc1	DUSP3 inh 53 (no result: Mtb RmlCD inh)
Cn1c(N/N=C2\CCCc3ccccc32)nc2c1c(=O)n(Cc1ccc(F)cc1)c(=O)n2C	DUSP3 inh 59.9
COc1ccc(C(=O)Nc2nncs2)cc1S(=O)(=O)N1CCOCC1	none (no result: Mtb RmlCD inh)
O=c1c2c([nH]n1-c1ccccc1)CCCC2	none (no result: Mtb RmlCD inh)
CC(N)C12CC3CC(C1)CC(C(C)N)(C3)C2 (stereo not drawn)	none
COc1ccccc1CN1CCNC(=O)C1CC(=O)NCCCn1cccn1 (stereo not drawn)	none
O=C(COCc1nc2ccccc2c(=O)[nH]1)NC1CCCC1	none
COc1ccccc1NC(=O)CN1CCN(C2c3ccccc3-c3ccccc32)CC1	DUSP3 inh 50.8 (no result: Mtb RmlCD inh)
O=C(/C=C/c1ccccc1)N(Cc1cccc(Cl)c1)C1CCS(=O)(=O)C1 (stereo not drawn)	none (no result: Mtb RmlCD inh)
COc1ccc2nc(NC(=O)c3ccccc3F)sc2c1	none (no result: Mtb RmlCD inh)
O=c1oc2cc(O)c(Cl)cc2c2ccccc12	none
Cc1ccc(C(C)(C)C)c(SCC(=O)Nc2nnc(C)s2)c1	none (no result: Mtb RmlCD inh)
COc1cc(/C=C(\C#N)C(=O)Nc2cccc(C(=O)O)c2)ccc1OCc1ccc(C)cc1	none (no result: Mtb RmlCD inh)
CCOC(=O)c1c(NC(=O)COc2cccc3c2CCN(C)C3=O)sc2c1CCC2	none
Nc1nc(SCC(=O)N2CCCc3ccccc32)n(-c2ccccc2)n1	DUSP3 inh 50.3
COc1ccc(N=NC2=C(O)CC(C)(C)CC2=O)cc1	none
CCn1c(SCC(=O)N(C)c2ccccc2)nc2c([nH]c3ccccc32)c1=O	DUSP3 inh 53 (no result: Mtb RmlCD inh)
O=C(CSc1nnnn1-c1ccccc1)N1CCCc2ccccc21	none (no result: Mtb RmlCD inh)
CS(=O)(=O)N1CCc2cc(C(=O)N3CCN(c4cccc(Cl)c4)CC3)ccc21	none (no result: Mtb RmlCD inh)
O=C(Cc1ccc(Cl)c(Cl)c1)N/N=C/c1cccnc1	DUSP3 inh 57.1 (no result: Mtb RmlCD inh)
Cc1cccc(Oc2ncnc3oc(-c4ccccc4)cc23)c1C	none
Cc1ccc(N(C(=O)CNC(=O)c2ccco2)C(C(=O)NC2CCCC2)c2cccnc2)c(C)c1 (stereo not drawn)	none (no result: Mtb RmlCD inh)
CCn1c(C(=O)O)c(CC(=O)Nc2ccc(Br)cc2C)c2ccccc21	DUSP3 inh 57 (no result: Mtb RmlCD inh)
CC(=O)c1c(C)[nH]c(C(=O)N2CCN(c3ccccn3)CC2)c1C	DUSP3 inh 57 (no result: Mtb RmlCD inh)
Cc1cc(C)c(C(=O)CSC2=NC(N)=C(C#N)C3(CCCCC3)C2C(N)=O)cc1C (stereo not drawn)	none
Cc1cc(Cl)c2oc(C(=O)N(CCO)Cc3ccccc3)c(C)c2c1	none (no result: Mtb RmlCD inh)
Cc1c(C(=O)N(CCO)Cc2ccccc2)oc2c(F)cccc12	DUSP3 inh 55.5 (no result: Mtb RmlCD inh)
COc1ccc2cc3cc(C(=O)NCCN4CCN(Cc5ccccc5)CC4)oc3nc2c1	none
CC(C)COc1ccc(C(=O)Nc2ccc(SC(F)F)cc2)cc1	none
COc1ccc(-n2c(SCC(=O)N(C)c3ccccc3)nc3c([nH]c4ccccc43)c2=O)cc1OC	none (no result: Mtb RmlCD inh)
O=C(CN1CCCCC1)Nc1ccc(Br)cc1[N+](=O)[O-]	none (no result: Mtb RmlCD inh)
CC1(C)NC(=O)N(CCCOc2ccccc2Br)C1=O	DUSP3 inh 51.2 (no result: Mtb RmlCD inh)
COc1ccc(-n2ncc3c2CC(C)(C)CC3NC(=O)c2ccnn2C)cc1 (stereo not drawn)	none (no result: Mtb RmlCD inh)
Cc1oc(-c2ccccc2F)nc1CS(=O)(=O)CC(=O)NCCCN1CCN(C)CC1	none (no result: Mtb RmlCD inh)
COc1ccc(CN(C(=O)c2snc(C(N)=O)c2N)C(CC(C)C)C(=O)NC2CCCCC2)cc1 (stereo not drawn)	none (no result: Mtb RmlCD inh)
c1cc(-c2sc(-c3ccncc3)c(-c3ccncc3)c2-c2ccncc2)ccn1	DUSP3 inh 53
CCCCNC(=S)N(C)/N=C/c1sc(N2CCCCC2)nc1-c1cccs1	none
CC1CCCN(S(=O)(=O)c2ccc(S(=O)(=O)N3CCCC3)cc2)C1 (stereo not drawn)	none (no result: Mtb RmlCD inh)
O=[N+]([O-])c1ccn(-c2nc(-c3cccs3)cc(C(F)(F)F)n2)n1	DUSP3 inh 54
Cc1ccc(P(=O)(CC(=O)O)c2ccc(C)cc2)cc1	none (no result: Mtb RmlCD inh)
Cc1ccc2[nH]cc(CCNC(=O)c3cccs3)c2c1	DUSP3 inh 52.0 (no result: Mtb RmlCD inh)
